# From PubChem BioAssay (NCI)
# Compounds without any hit were thinned out: in the full panel of roughly 79,000, 15% have a hit. Active and inactive are the calls of the source. Rule as the data show it: active = growth inhibition above about 70%; inactive = the rest.
# What was measured:
# [1] = NCI Yeast Anticancer Drug Screen. Data for the rad50 strain (AID 155);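 also: 0% = growth of vehicle-only cultures of the same strain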; details: S. cerevisiae rad50 strain growth inhibition; at 50.0 µM; hits give high values
# Outline: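 Readout: growth inhibition relative to vehicle-treated cultures. Compound exposure was carried out in a genetically defined yeast strain deficient in DNA damage repair.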
# [2] = NCI Yeast Anticancer Drug Screen. Data for the mec2-1 strain (AID 157); details: S. cerevisiae mec2-1 strain, at 50.0 µM, hits give high values
# Outline: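 Growth inhibition is read against vehicle-treated controls after compound exposure of the mec2-1 yeast strain, which is defective in DNA damage repair or cell cycle control.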
# [3] = NCI Yeast Anticancer Drug Screen. Data for the sgs1 mgt1 strain (AID 161);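 also: 0% = growth of cultures given vehicle only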; details: S. cerevisiae sgs1 mgt1 strain, at 50.0 µM, hits give high values
# Outline: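 Yeast cells carrying a defined DNA-repair defect were exposed to test compounds. Growth inhibition was measured relative to vehicle-treated controls.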
# [4] = NCI Yeast Anticancer Drug Screen. Data for the cln2 rad14 strain (AID 165);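 also: 0% = growth equal to vehicle treated cultures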; details: S. cerevisiae cln2 rad14 strain, at 50.0 µM, hits give high values
# Outline: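 Growth inhibition, relative to vehicle-treated controls, is the read-out. The test organism is a yeast strain with defined genetic alterations, cln2 rad14.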
# [5] = NCI Yeast Anticancer Drug Screen. Data for the mlh1 rad18 strain (AID 175); details: S. cerevisiae mlh1 rad18 strain growth inhibition; at 50.0 µM; hits give high values
# Outline: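 Cells of a genetically altered yeast strain, deficient in DNA damage repair, were treated with compound. Their growth was then compared with that of vehicle-treated cultures to give inhibition.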
# [6] = NCI Yeast Anticancer Drug Screen. Data for the bub3 strain (AID 167); details: S. cerevisiae bub3 mutant strain, at 50.0 µM, hits give high values
# Outline: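 Readout: yeast growth inhibition, expressed relative to vehicle-only wells. The test organism is a mutant strain from a panel with lesions in DNA repair or checkpoint genes.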
Structure (SMILES),growth inhibition [1],growth inhibition [2],growth inhibition [3],growth inhibition [4],growth inhibition [5],growth inhibition [6]
CC1CCCCN1CCCO (configuration not stated),14.6% (inactive),-32.4% (inactive),-22.1% (inactive),3.05% (inactive),17.4% (inactive),
CCCCCCCCCCCCCCCCCC1=Nc2cc(C)c(C)cc2NC(=O)C1,-21.7% (inactive),-31.6% (inactive),-30.1% (inactive),7.35% (inactive),-8.1% (inactive),
COC(=O)C1(C(C(=O)c2ccccc2)c2ccccc2)NC(=S)NC(=O)C1C#N (configuration not stated),-14.4% (inactive),10.2% (inactive),-19.9% (inactive),6.25% (inactive),-9.7% (inactive),
COc1cc(NC(C)CNC(C)C)c2ncccc2c1 (configuration not stated),-15.7% (inactive),-4.85% (inactive),-2.1% (inactive),-34% (inactive),2.1% (inactive),
CCOc1ccc(N=c2ccn3ccccc3c2)cc1,-2.05% (inactive),-10.3% (inactive),-24.2% (inactive),-24.4% (inactive),-28.5% (inactive),
CC1(C)C(=O)C(C)(C)C(=O)C(C)(C)C1=O,2.45% (inactive),-15.7% (inactive),5.4% (inactive),16.9% (inactive),-0.3% (inactive),
CC1COC2(CCCCC2)O1 (configuration not stated),-25.2% (inactive),-3.45% (inactive),-44.1% (inactive),-37% (inactive),-26.1% (inactive),
O=C(O)c1c(Br)c(Br)c(Br)c(Br)c1C(=O)Nc1ccc([N+](=O)[O-])cc1,-14.6% (inactive),2.65% (inactive),3.35% (inactive),4.75% (inactive),-1.05% (inactive),
COc1ccc(N=C(N)N=C(N)N)cc1,-3.3% (inactive),-2% (inactive),-6.9% (inactive),8.2% (inactive),0% (inactive),
Cc1cc(N=C2C=C(Nc3cc(C)on3)C(=O)c3ccccc32)no1,-8.9% (inactive),-1.25% (inactive),-21.4% (inactive),1.05% (inactive),6.05% (inactive),
O=C(O)CC1CCCCCC1,21.9% (inactive),8.25% (inactive),12.8% (inactive),12.9% (inactive),12% (inactive),
COC(=O)C1=CON2C3CC4CC(C3)CC(C4)C12C (configuration not stated),-2% (inactive),-30.6% (inactive),-8.95% (inactive),-14.2% (inactive),-5.9% (inactive),
CC1(C)CCC(C)(C)c2cc(C(=O)O)ccc21,7.55% (inactive),5.3% (inactive),1.55% (inactive),5.4% (inactive),5.05% (inactive),
O=C1c2ccccc2C(=O)N1c1ccc(C(F)(F)F)cc1[N+](=O)[O-],-1.25% (inactive),16.2% (inactive),19.7% (inactive),-15.8% (inactive),7.2% (inactive),
CSC1(C)C(=O)Nc2cc(C(F)(F)F)ccc21 (configuration not stated),17.6% (inactive),1.5% (inactive),1.65% (inactive),17.4% (inactive),3.4% (inactive),
COC(=O)/C(=C\c1ccccc1N)c1cc2c(cc1Br)OCO2,84.2% (active),40.2% (inactive),82.4% (active),41.4% (inactive),68.1% (inactive),
COc1cc(C(c2ccc3c(c2)OCO3)C2SCCCS2)cc(OC)c1OC (configuration not stated),25.2% (inactive),13.7% (inactive),21% (inactive),6.6% (inactive),37.9% (inactive),
COC(=O)C1=C(C(=O)OC)C2CCCOC2=C(C)C1 (configuration not stated),-1.35% (inactive),12.1% (inactive),-6.15% (inactive),41.2% (inactive),7% (inactive),
NC(=O)SCC(=O)Nc1ccc2cccc3c2c1CC3,66.2% (inactive),60.3% (inactive),80% (active),61.6% (inactive),85.2% (active),

Structure (SMILES),growth inhibition [1],growth inhibition [2],growth inhibition [3],growth inhibition [4],growth inhibition [5],growth inhibition [6]
COc1ccc(/C=C2\CCN(C(C)=O)C2=O)cc1,2.35% (inactive),-2.65% (inactive),-7.8% (inactive),2.6% (inactive),-10.7% (inactive),
O=C(O)c1cccc([N+](=O)[O-])c1C(=O)O,15.3% (inactive),11.3% (inactive),11.4% (inactive),7.9% (inactive),17.2% (inactive),
COc1cc(C)nc2ccc(Cc3ccc4nc(C)cc(OC)c4c3)cc12,6.75% (inactive),6.8% (inactive),-3% (inactive),-14.2% (inactive),25.6% (inactive),
S=C(SCc1nc(-c2ccc(Cl)cc2)no1)N1CCSCC1,-1.9% (inactive),-24.9% (inactive),17.9% (inactive),-2.6% (inactive),-9.4% (inactive),-3.25% (inactive)
COc1ccc2c(c1)OC(C)(C)c1c-2n(C)c2c(F)cccc2c1=O,14.8% (inactive),8.7% (inactive),16.1% (inactive),14.2% (inactive),29.8% (inactive),
CC(=O)Nc1ccccc1Cc1nc2ccccc2c(=O)[nH]1,15.7% (inactive),12.6% (inactive),25.1% (inactive),7.9% (inactive),16.8% (inactive),
N#Cc1ccc[n+]([O-])c1,-8.8% (inactive),-6.1% (inactive),0.05% (inactive),-0.7% (inactive),-4.6% (inactive),
Brc1ccc(Br)s1,-11.2% (inactive),-0.1% (inactive),-20.4% (inactive),-38.3% (inactive),0.4% (inactive),
NC(=O)c1ccccc1O,13.5% (inactive),5.15% (inactive),11.4% (inactive),6.2% (inactive),15.2% (inactive),
CSc1n[n+](-c2ccccc2)cs1,6.3% (inactive),6.15% (inactive),4.4% (inactive),6.9% (inactive),-3.35% (inactive),
CCC(C)C(N)C1=NC(C(=O)NC(CC(C)C)C(=O)NC(CCC(=O)O)C(=O)NC(C(=O)NC2CCCCNC(=O)C(CC(N)=O)NC(=O)C(CC(=O)O)NC(=O)C(Cc3cnc[nH]3)NC(=O)C(Cc3ccccc3)NC(=O)C(C(C)CC)NC(=O)C(CCCN)NC2=O)C(C)CC)CS1 (configuration not stated),12.9% (inactive),-24.9% (inactive),0.2% (inactive),25.6% (inactive),-7.3% (inactive),
Clc1cc(Cl)cc(C=NC23CC4CC(CC(C4)C2)C3)c1,-13.8% (inactive),-31.2% (inactive),-40.5% (inactive),-20% (inactive),-11% (inactive),-24.4% (inactive)
Cc1cc(S(=O)(=O)Nc2n[nH]c(Nc3ccc(Cl)cc3)n2)c(S)cc1Cl,-8.1% (inactive),-14.9% (inactive),6.7% (inactive),7.05% (inactive),17.4% (inactive),
CNC(=O)CN(CC(N)=O)C(=O)NC,-29.5% (inactive),-20.3% (inactive),-27.6% (inactive),0.65% (inactive),-35% (inactive),
COc1c2cc(C(C)(C)C)cc1CSCc1cc(C(C)(C)C)cc(c1OC)CCCCC2,-1.25% (inactive),-3.4% (inactive),16.2% (inactive),-14.1% (inactive),-1.6% (inactive),
CC(=O)OC1C(COS(=O)(=O)c2ccc(C)cc2)OCOC(COS(=O)(=O)c2ccc(C)cc2)C1OC(C)=O (configuration not stated),0.2% (inactive),4.4% (inactive),-0.55% (inactive),-26.2% (inactive),18.4% (inactive),
Cc1ccc2c(c1)CC1(C2=O)[C@H](c2ccccc2)C2C(=O)c3ccc(C)cc3C2[C@H]1c1ccccc1 (some centres not stated),-14.8% (inactive),13.5% (inactive),-0.15% (inactive),-11.1% (inactive),9.5% (inactive),
O=C(O)C1C2CCC3C(C(=O)O)C3C21 (configuration not stated),-2.7% (inactive),18.6% (inactive),-4.95% (inactive),-40.2% (inactive),-0.8% (inactive),
CC(=O)N(C(C)=O)c1ccc2c3c(cccc13)CC2,0% (inactive),-3.9% (inactive),2.6% (inactive),-19.1% (inactive),-1.2% (inactive),
